Counter-ions that a name gives are not always drawn.
System: Danio rerio larvae (5 dpf)
Assay: startle (activity period 16 minus period 15, 20-s interval sound) minus DMSO control (percentage points); higher = stronger startle response than DMSO larvae
Conditions: 10 µM; exposure time: 3 h pre-incubation + 3 h imaging
Experimental: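 Wild-type 5 dpf zebrafish larvae (n=48 per drug, 96-well plates, 28.5 °C) were exposed to Tocris FDA-approved library compounds at 10 µM (0.1% DMSO) for 3 h before and 3 h during imaging. Images were taken every 6 s during visual (moving coloured lines) and acoustic stimuli, and larvae were tracked with the DeepLabCut-based Z-LaP Tracker. Each behavioural measure is the treated-group mean minus the DMSO vehicle control mean (n=844), in percentage points. This mapping covers compounds with 4-character plate codes.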

SMILES | startle
Cc1cccc(CN2CCN(C(c3ccccc3)c3ccc(Cl)cc3)CC2)c1 (stereo not given) [Meclizine dihydrochloride] | -7.54
CN(CCOc1ccc(CC2SC(=O)NC2=O)cc1)c1ccccn1 (stereo not given) [Rosiglitazone] | -1.31
NC(=O)c1ncn([C@@H]2O[C@H](CO)[C@@H](O)[C@H]2O)n1 [Ribavirin] | 2.04
COCCCOc1cc(C[C@@H](C[C@H](N)[C@@H](O)C[C@H](C(=O)NCC(C)(C)C(N)=O)C(C)C)C(C)C)ccc1OC [Aliskiren hemifumarate] | 0.496
COc1c(C)c2c(c(O)c1C/C=C(\C)CCC(=O)O)C(=O)OC2 [Mycophenolic acid] | 3.04
CN1CCN2c3ncccc3Cc3ccccc3C2C1 (stereo not given) [Mirtazapine] | -6.05
OCCN(CCO)c1nc(N2CCCCC2)c2nc(N(CCO)CCO)nc(N3CCCCC3)c2n1 [Dipyridamole] | 7.7
Nc1nc2c(ncn2COCCO)c(=O)[nH]1 [Acyclovir] | -0.609
C=CC(=O)N1CCC[C@@H](n2nc(-c3ccc(Oc4ccccc4)cc3)c3c(N)ncnc32)C1 [Ibrutinib] | 4.43
CC1(C)O[C@@H]2[C@@H](CO[C@@]3(COS(N)(=O)=O)OC(C)(C)O[C@@H]23)O1 [Topiramate] | -0.863
CCCN(CCc1cccs1)[C@H]1CCc2c(O)cccc2C1 [Rotigotine hydrochloride] | -5.79
CN(CCOc1ccc(NS(C)(=O)=O)cc1)CCc1ccc(NS(C)(=O)=O)cc1 [Dofetilide] | 0.253
CCCCC(=O)N(Cc1ccc(-c2ccccc2-c2nnn[nH]2)cc1)[C@H](C(=O)O)C(C)C [Valsartan] | 0.232
O=C1CCc2cc(OCCCCc3nnnn3C3CCCCC3)ccc2N1 [Cilostazol] | 1.37
CCOC(=O)C1=C(C)NC(C)=C(C(=O)OC)C1c1cccc(Cl)c1Cl (stereo not given) [Felodipine] | 7.93
Cc1nnc(C(C)C)n1C1C[C@H]2CC[C@@H](C1)N2CC[C@H](NC(=O)C1CCC(F)(F)CC1)c1ccccc1 (stereo in doubt) [Maraviroc] | -4.84
COc1ccc(C[C@@H](C)NC[C@H](O)c2ccc(O)c(NC=O)c2)cc1 [Arformoterol tartrate] | -8.08
CC(C)[C@H]1CC[C@H](C(=O)N[C@H](Cc2ccccc2)C(=O)O)CC1 [Nateglinide] | 3.17
Cc1ccsc1C(=CCCN1CCC[C@@H](C(=O)O)C1)c1sccc1C [Tiagabine hydrochloride] | 7.31
Cc1ccc(-c2cc(C(F)(F)F)nn2-c2ccc(S(N)(=O)=O)cc2)cc1 [Celecoxib] | -8.09

SMILES | startle
Cc1cccc(C)c1OCC(C)N (stereo not given) [Mexiletine hydrochloride] | 0.959
CC(C)c1nc(CN(C)C(=O)N[C@H](C(=O)N[C@@H](Cc2ccccc2)C[C@H](O)[C@H](Cc2ccccc2)NC(=O)OCc2cncs2)C(C)C)cs1 [Ritonavir] | 1.44
CC(C)Nc1cccnc1N1CCN(C(=O)c2cc3cc(NS(C)(=O)=O)ccc3[nH]2)CC1 [Delavirdine mesylate] | -4.71
CC(C)(C(=O)c1cccnc1)c1cccnc1 [Metyrapone] | -0.289
N[C@@H]1[C@H]2CN(c3nc4c(cc3F)c(=O)c(C(=O)O)cn4-c3ccc(F)cc3F)C[C@@H]12 [Trovafloxacin mesylate] | -8.4
CN1CC2c3ccccc3Oc3ccc(Cl)cc3C2C1 (stereo not given) [Asenapine maleate] | -6.16
COc1cc2nc(N3CCN(C(=O)C4COc5ccccc5O4)CC3)nc(N)c2cc1OC (stereo not given) [Doxazosin mesylate] | 6.47
CN1CC[C@@H](NC(=O)Nc2ccc(C#N)cc2)C[C@@H]1c1nc2ccccc2[nH]1 | -4.15
O=c1[nH]c(=O)n([C@H]2C[C@H](O)[C@@H](CO)O2)cc1C(F)(F)F [Trifluorothymidine] | 1.59
CN/C(=N\CCSCc1nc[nH]c1C)NC#N [Cimetidine] | 5.75
CC(C)N(CCCCOCC(=O)NS(C)(=O)=O)c1cnc(-c2ccccc2)c(-c2ccccc2)n1 [Selexipag] | 1.3
CC1CNc2c(cccc2S(=O)(=O)N[C@@H](CCCNC(=N)N)C(=O)N2CC[C@@H](C)C[C@@H]2C(=O)O)C1 (stereo not given in full) [Argatroban] | 2.82
CC(=O)O[C@]1(C(C)=O)CC[C@H]2[C@@H]3C=C(C)C4=CC(=O)CC[C@]4(C)[C@H]3CC[C@@]21C [Megestrol Acetate] | -12.5
Nc1cc(N2CCCCC2)nc(N)[n+]1[O-] [Minoxidil] | -1.64
CCC(=O)O[C@]1(C(=O)SCF)[C@H](C)C[C@H]2[C@@H]3C[C@H](F)C4=CC(=O)C=C[C@]4(C)[C@@]3(F)[C@@H](O)C[C@@]21C [Fluticasone propionate] | -2.41
Cc1ccc(O)c([C@H](CCN(C(C)C)C(C)C)c2ccccc2)c1 [Tolterodine L-tartrate] | -5.5
O=C(c1ccc(OCCN2CCCCC2)cc1)c1c(-c2ccc(O)cc2)sc2cc(O)ccc12 [Raloxifene hydrochloride] | 2.55
CN1CCC[C@@H]1Cc1c[nH]c2ccc(CCS(=O)(=O)c3ccccc3)cc12 [Eletriptan hydrobromide] | 0.814
COc1ccc(Cl)cc1C(=O)NCCc1ccc(S(=O)(=O)NC(=O)NC2CCCCC2)cc1 [Glibenclamide] | 8.34
C[C@]12CC[C@@H]3c4ccc(O)cc4C[C@@H](CCCCCCCCC[S+]([O-])CCCC(F)(F)C(F)(F)F)[C@H]3[C@@H]1CC[C@@H]2O (stereo not given in full) | -0.0663
